FBW7 act = human FBW7 E3 ligase activation, primary screen | Q969H0 | AlphaScreen FBW7–phospho-cyclin E peptide binding, activator screen | normalized activity (activation), % at 26.1 µM | actives 0.13% (n = 650,000); in the data active = normalized activity above about 1.9%;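 also: purified mutant Fbw7 with reduced substrate affinity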
GPR151 ag = activators of human GPR151; Q8TDV0; PathHunter beta-arrestin GPR151 cells, luminescence; activation, % at 11.2 µM; actives 1% (n = 650,000); AID 1508602; in the data active = activation above about 4.9%;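 also: 0% = median of compound wells and 100% = cells with positive control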
Target sequence (Q8TDV0 whole entry, looked up): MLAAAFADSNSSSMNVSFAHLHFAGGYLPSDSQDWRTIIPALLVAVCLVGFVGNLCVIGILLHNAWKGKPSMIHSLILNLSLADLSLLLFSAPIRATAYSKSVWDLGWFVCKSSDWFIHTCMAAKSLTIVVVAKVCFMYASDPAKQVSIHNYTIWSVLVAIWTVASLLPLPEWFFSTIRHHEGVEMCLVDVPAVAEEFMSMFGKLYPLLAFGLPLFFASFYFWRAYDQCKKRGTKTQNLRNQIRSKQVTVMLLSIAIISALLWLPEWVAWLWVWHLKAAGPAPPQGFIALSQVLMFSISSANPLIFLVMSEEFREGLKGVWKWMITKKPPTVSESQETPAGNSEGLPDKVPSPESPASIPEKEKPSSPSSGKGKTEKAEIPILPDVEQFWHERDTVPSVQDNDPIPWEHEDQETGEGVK
TEAD-YAP block = TEAD-YAP interaction inhibition. HEK-TIYL cells, TEAD-Gal4/YAP UAS-luciferase luminescence. inhibition, % at 9.12 µM. actives 1.4% (n = 640,000). AID 1259422; in the data active = inhibition above about 32%;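 also: 0% = median of test compound wells and 100% = reference inhibitor wells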
MITF inh = human MITF inhibition, primary screen; O75030; AlphaScreen MITF homodimerization, bead proximity signal; inhibition, % at 2.6 µM; actives 0.91% (n = 650,000); AID 1259374; in the data active = inhibition above about 50%;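 also: 0% = vehicle wells with protein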
Starred values were filed as active, the others as inactive. This is a sample that favours compounds with a hit; in the whole collection about 3.4% have one here.

Screening Cc1ccc(N/C(=N/S(=O)(=O)c2cccs2)c2ccccc2)cc1F returned FBW7 act 0, GPR151 ag 1, TEAD-YAP block 40* and MITF inh -7.
O=C1CC(c2cccc([N+](=O)[O-])c2)c2c(ccc3ccccc23)N1 (stereo not drawn) was read as FBW7 act 0, GPR151 ag 1, TEAD-YAP block 61* and MITF inh -5.
`O=C(O)c1cccc(Nc2nc(-c3ccc(O)c(O)c3)cs2)c1` gave FBW7 act 0, GPR151 ag 0, TEAD-YAP block 15 and MITF inh 80*.
CCc1n[n+](CC(=O)c2ccccc2)c(N)s1 was read as FBW7 act 0, GPR151 ag -9, TEAD-YAP block 57* and MITF inh 11.
Screening COc1ccc(/C(N)=N/OC(=O)c2ccc(Cl)cc2Cl)cc1OC returned FBW7 act 0, GPR151 ag -1, TEAD-YAP block -10 and MITF inh -4.
O=C(NC(c1ccccc1)c1ccccn1)c1ccc([N+](=O)[O-])cc1 (stereo not drawn) was read as FBW7 act 0, GPR151 ag 1, TEAD-YAP block 4 and MITF inh 5.
COC(=O)c1ccccc1OC(=O)c1ccc2c(c1)C1C=CCC1C(C(=O)O)N2 (stereo not drawn) was read as FBW7 act 0, GPR151 ag 0, TEAD-YAP block 7 and MITF inh 68*.
Screening O=[N+]([O-])c1cc(CN2CCN(c3cccc(C(F)(F)F)c3)CC2)c2cccnc2c1O returned FBW7 act 0, GPR151 ag -1, TEAD-YAP block 20 and MITF inh 100*.
`O=C(CSc1nncs1)Nc1ccc(OCc2ccccc2)cc1` gave FBW7 act 12*, GPR151 ag 4, TEAD-YAP block -22 and MITF inh -15.
COC(=O)c1ccc(NC(=O)C(Cc2ccccc2)N2C(=O)C3C4CCC(C4)C3C2=O)cc1 (stereo not drawn) was read as FBW7 act 0, GPR151 ag 2, TEAD-YAP block 4 and MITF inh 0.
For C[C@@H]1CN(c2nncc(-c3cccc(C(F)(F)F)c3)n2)C[C@H](C)O1 the results were FBW7 act 0, GPR151 ag -1, TEAD-YAP block 0 and MITF inh 13.
`COc1ccc2cc(S(=O)(=O)n3cnc4cc(C)c(C)cc43)ccc2c1` gave FBW7 act 0, GPR151 ag 1, TEAD-YAP block 67* and MITF inh 11.
For COc1ccc(C(=O)Nn2c(SCC(=O)NCc3ccco3)nc3ccccc3c2=O)cc1 the results were FBW7 act 0, GPR151 ag 0, TEAD-YAP block 75* and MITF inh -10.
Screening CCOC(=O)c1[nH]c2c(c1C)C(=O)CC(c1ccc(F)cc1)C2 (stereo not drawn) returned FBW7 act 2.3*, GPR151 ag 1, TEAD-YAP block 49* and MITF inh -19.
COc1ccc(C(=O)NCCc2c(C)[nH]c3c(C)ccc(F)c23)cc1OC was read as FBW7 act 0, GPR151 ag 1, TEAD-YAP block 4 and MITF inh 8.
Screening Cc1cc(C)nc(SCC(=O)Nc2ccc(N3CCOCC3)c(Cl)c2)n1 returned FBW7 act 0, GPR151 ag 3, TEAD-YAP block 32* and MITF inh -4.
CC1(C)CC(N2CCOCC2)=CC(=[N+]2CCOCC2)C1 was read as FBW7 act 0, GPR151 ag 0, TEAD-YAP block 4 and MITF inh -9.
For COCCCNc1ncnc2scc(-c3ccccc3)c12 the results were FBW7 act 0, GPR151 ag 2, TEAD-YAP block 59* and MITF inh 2.
For O=C(c1ccc(C(F)(F)F)nc1)N1CCC(c2nc(-c3ccncc3)no2)CC1 the results were FBW7 act 0, GPR151 ag -1, TEAD-YAP block 2 and MITF inh 4.
COc1cccc(N2C(=O)CC(NNC(=O)c3sc(N4CCOCC4)nc3C)C2=O)c1 (stereo not drawn) was read as FBW7 act 0, GPR151 ag -1, TEAD-YAP block 3 and MITF inh 9.
Screening O=Cc1cc(Cl)ccc1OCCOc1ccccc1 returned FBW7 act 0, GPR151 ag -1, TEAD-YAP block -48 and MITF inh -3.
Screening CC(=O)Nc1cccc(-c2cnc(NCCCc3ccccc3)c3nccn23)c1 returned FBW7 act 0, GPR151 ag -1, TEAD-YAP block 93* and MITF inh -2.
`O=C(NC(c1ccc(Cl)cc1)c1ccc2cccnc2c1O)c1ccccc1` (stereo not drawn) gave FBW7 act -1, GPR151 ag 0, TEAD-YAP block 75* and MITF inh 17.
Screening Nc1ccc2sc3ccccc3c(=O)c2c1 returned FBW7 act 2.1*, GPR151 ag -2, TEAD-YAP block -54 and MITF inh -6.
For COc1ccc(C=Nc2ccccc2C(N)=O)c2ccccc12 the results were FBW7 act 0, GPR151 ag 0, TEAD-YAP block 60* and MITF inh 24.
`O=C(Nc1ccc2c(c1)CN(C(=O)Cn1cncn1)CC2)c1ccccc1Cl` gave FBW7 act 0, GPR151 ag -1, TEAD-YAP block 47* and MITF inh 4.
Screening CC1CCCC(C)N1C(=O)CSc1nnc(Cc2cccc3ccccc23)n1N (stereo not drawn) returned FBW7 act 0, GPR151 ag 1, TEAD-YAP block 4 and MITF inh -15.
Screening CCOc1cc([N+](=O)[O-])c2[nH]c(C(=O)O)c(C)c2c1 returned FBW7 act 0, GPR151 ag -1, TEAD-YAP block 45* and MITF inh -9.
`CC1(C)CC(N2CCCCC2)=CC(=[N+]2CCCCC2)C1` gave FBW7 act 0, GPR151 ag 2, TEAD-YAP block 75* and MITF inh 5.
For COc1ccc(-c2cc3ccc(O)c(CN4CCOCC4)c3oc2=O)cc1 the results were FBW7 act 0, GPR151 ag -1, TEAD-YAP block -3 and MITF inh 8.
Screening CCCCn1cc(NC(=O)C2CC(c3cccs3)NS(=O)(=O)N2C)cn1 (stereo not drawn) returned FBW7 act 0, GPR151 ag -1, TEAD-YAP block -5 and MITF inh 12.
Screening O=C(Cn1cnc2ccccc2c1=O)OCCN=C1NS(=O)(=O)c2ccccc21 returned FBW7 act 0, GPR151 ag 4, TEAD-YAP block 3 and MITF inh 5.
For Cc1csc(NC(=O)c2sc3nc(C)c4c(c3c2N)CCCC4)n1 the results were FBW7 act 0, GPR151 ag 0, TEAD-YAP block 94* and MITF inh -3.
CCOC(=O)c1sc2nc(SCC(=O)c3ccccc3)n(Cc3ccc(Cl)cc3)c(=O)c2c1C was read as FBW7 act 0, GPR151 ag -1, TEAD-YAP block -9 and MITF inh 0.
C=C(C)C(=O)OC[C@@H]1CN2[C@@H](CC[C@@H](C)[C@@H]2c2ccc(Br)cc2)C(=O)O1 was read as FBW7 act 0, GPR151 ag -1 and MITF inh 23.
Screening O=c1c(-c2ccc3c(c2)OCCCO3)coc2cc(O)ccc12 returned FBW7 act 0, GPR151 ag -3, TEAD-YAP block 75* and MITF inh -1.
